IL-1B inflam inh = inhibitors of inflammasome signaling (IL-1 beta secretion); AID 743279; activity change, % at 57.5 µM; 360,000 compounds, 4.7% hits; THP-1 LPS/ATP IL-1B secretion, AlphaLISA, 16 h; stronger effect = lower value; in the data active = activity change below about -50%; inconclusive = mostly about -30% to -49%; also: % is scaled to controls: 0 for no effect and ±100 for the full control effect
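THP-1 cells pretreated 1 hr with compounds (up to 57.5 uM final), then stimulated with LPS (250 ng/mL final) plus ATP (1.25 mM final); secreted IL-1B measured by AlphaLISA after 16 hr, decreased signal indicating inhibition.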
HT1080 IDH1KD tx = toxicity to HT-1080 IDH1 knockdown cells (counter line); Potency, µM (doses to about 46.1 µM), without a hit: at the top dose activity, negative = toxicity, most hits filed as cytotoxic; AID 686971; 360,000 compounds, 2% hits; HT-1080 IDH1 knockdown viability, ATP luminescence, 48 h;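 also: potency is read from the fitted curve at half-maximal effect; 0% = DMSO wells and -100% = cell-free medium wells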
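Using the IDH1-knockdown HT-1080 line run in the same batch and compound series as the NT line, viability after 48 h at 37 °C was determined by CellTiter-Glo luminescence and expressed as % activity.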
HepG2 tox = counter-screen for TGF-b inhibitors: cytotoxicity in HepG2 cells | HepG2 CAGA-GFP viability, ATP luminescence, 18 h | Potency, µM (titrated, usually from 46.1 µM), without a hit: top-dose activity change, negative = cytotoxicity, hits mostly cytotoxic | 410,000 compounds, 0.76% hits; also: potency is read from the fitted curve at half-maximal effect
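CellTiter-Glo luminescence gave cytotoxicity after 18 hours at 37 degrees C. The cells were HepG2 CAGA-GFP in 1% FBS DMEM, stimulated with 500 pg/mL TGF-beta after compound addition. %Activity was normalised to no-cell wells (complete cell-killing) and DMSO (no toxicity), and curves were fitted and classified.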
Giardia killer = Giardia lamblia killing; 340,000 compounds, 0.15% hits; activity change, % at 7.66 µM, hits read low; Giardia lamblia trophozoite viability; in the data active = activity change below about -80%; inconclusive = between about -30% and that limit;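 also: parasites exposed to compound for two days anaerobically before the ATP read; % is scaled to controls: 0 for no effect and ±100 for the full control effect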
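Compounds were tested on trophozoites seeded at 100 cells/well and held 48 hrs at 37 deg C anaerobically. An ATP-based luminescent kit measured the remaining live cells.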
HT1080-NT tox = kills 2HG-producing HT-1080-NT fibrosarcoma cells; HT-1080-NT fibrosarcoma viability, CellTiter-Glo ATP luminescence, 48 h; 360,000 compounds, 1.6% hits; AID 686970; Potency, µM (doses to about 46.1 µM), inactives show at the highest dose activity, negative = less viability, actives largely listed as cytotoxic;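 also: NT is the 2HG producing partner of a matched IDH1 knockdown line; potency is read from the fitted curve at half-maximal effect; 0% = DMSO-treated cells and -100% = media-only wells without cells; nearly all actives have a fitted effect of over 55% in size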
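HT-1080-NT fibrosarcoma cells (2HG-overproducing), 750 cells/well in RPMI with 5% FBS, dosed after 2 h and incubated 48 h at 37C. CellTiter-Glo luminescence normalized to DMSO and no-cell wells; concentration-response curves fitted and classed.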
TGFb SMAD3 inh = inhibitors of TGF-b signaling; HepG2 CAGA-GFP TGF-b/SMAD3 reporter, GFP fluorescence, 18 h; TGF-beta stimulated, 500 pg/mL final; Potency, µM (highest dose often 46.1 µM), for inactives: at the highest dose activity, negative = inhibition, most hits filed as inhibitors; 410,000 compounds, 1.2% hits; also: potency is read from the fitted curve at half-maximal effect; % is scaled to controls: 0 for no effect and ±100 for the full control effect; nearly all actives have a fitted effect of over 65% in size
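Cell-based qHTS in HEPG2 carrying a CAGA-GFP Smad reporter; compounds added before 500 pg/mL final TGF-beta, 18 h incubation at 37 degrees C, GFP fluorescence quantified per cell by imaging cytometry.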
Active calls of the source: *; u = inconclusive; x = no result shown; ! = not active in a repeat; [ ] = another dose, or the depositor's remark. An excerpt weighted towards active compounds, which were near 6.5% of everything screened. Unless noted, calls follow the shape of the dose curve; as a rule, active = well fitted curve in the direction sought with a large enough effect; inconclusive = small, poorly fitted or top-dose-only effect, or another doubt; inactive = no such curve, though single readings can be large; an effect the other way counts as inactive or inconclusive.

SMILES	IL-1B inflam inh	HT1080 IDH1KD tx	HepG2 tox	Giardia killer	HT1080-NT tox	TGFb SMAD3 inh
COCCN(C(=O)Cc1cccs1)C(C(=O)NCc1ccc(OC)cc1)c1ccc(C(C)C)cc1 (stereo unspecified)	0.7	u	-52.2%	5.7	-8.3%	u
Cc1cccc(/C=C2\Sc3ccc(C(=O)N4CCC(C(N)=O)CC4)cc3N(C)C2=O)c1	-5.8	-5.1%	-7.9%	-11.6	-15.4%	-23.7%
COc1ccc(C(C(=O)NCc2ccccc2)N(C(=O)c2snc(C(N)=O)c2N)c2ccccc2OC)cc1 (stereo unspecified)	-54.5*	-9.0%	2.8%	-0.8	-11.9%	17.6%
O=C(CN1C(=O)NC(c2ccccc2)(c2ccccc2)C1=O)N1CCN(c2ccc(F)cc2)CC1	-6.4	u	-54.4%	4.8	u	u
Cc1nnsc1S(=O)c1ccc(Cl)cc1 (stereo unspecified)	-28.7	-3.4%	3.4%	23.8	-2.8%	-5.7%
Cc1ccc(SC[C@H](Cc2ccccc2)N2CC[C@@H](C(C)(C)C)CCC2=O)cc1	x	x	0.9%	x	x	-10.0%
FC(F)Sc1ccc(NC(=S)NC2CCCCC2)cc1	u	u	-48.6%	-17.8	u	11.2µM*
CC1CCN(C(=O)c2ccc(NC3=C(Cl)C(=O)N(Cc4ccccc4)C3=O)cc2)CC1	-93.0*	-27.6%	-42.8%	2.4	-12.4%	u
COc1cccc(-c2nc(N3CCN(C)CC3)c3ccccc3n2)c1O	-98.2*	14.6µM*	-25.0%	-1.7	-24.0%	u
COc1ccc(-c2oc(NC(=O)CCl)c(C#N)c2-c2ccc(OC)cc2)cc1	-93.1*	u	12.6µM*	-10.8	u	-18.5%
O=C(Nc1ccc(Oc2ccccc2)nc1)C1CCCCN1Cc1cccc(OCCO)c1 (stereo unspecified)	9.0	-7.2%	-13.0%	51.0	-0.1%	u
COc1ccccc1CN(C)CC(=O)Nc1cccc2ccccc12	-59.6*	-23.5%	-19.9%	u	-15.2%	-2.0%
CCOc1cc(CNC2CCCC2)ccc1OCc1ccccc1Cl	-88.5*	-15.5%	-92.3%	-25.8	12.1%	u
CC(=O)C1=CCC(c2ccc(Cl)cc2)N(S(=O)(=O)c2ccccc2C)C1 (stereo unspecified)	-19.5	16.4µM*	0.5%	x	u	u
O=C(Cc1ccccc1)NCCN1CCCC1	-0.1	5.1%	4.4%	-9.4	-13.3%	9.3%
C=CCNC(=S)NCC1COc2ccccc2O1 (stereo unspecified)	2.4	4.5%	-1.7%	-4.4	2.1%	u
CC1Sc2ccc(S(=O)(=O)N3CCC(C(=O)NCCc4ccccc4)CC3)cc2NC1=O (stereo unspecified)	19.1	-20.3%	-14.9%	5.9	-22.9%	-26.8%
COc1ccccc1-n1c(=O)[nH]c2c(C(N)=O)nc(-c3cccnc3)nc21	21.5	-20.1%	-3.4%	u	-29.6%	23.7%
c1ccc(CN2CCN(c3ncnc4c3[nH]c3ccccc34)CC2)cc1	-95.2*	u	-28.7%	-2.5	u	u
Cc1cc(C)c(OCCOCCN2CCCC2)c(C)c1	-4.1	-1.8%	-10.1%	23.8	-5.6%	-5.4%
CN1CCCCCC1=Nc1ccc([N+](=O)[O-])cc1	1.6	1.4%	1.6%	-14.5	-1.5%	14.0%
C=CCN(CC=C)S(=O)(=O)c1ccc2nc(NC(=O)C(C)C)sc2c1	28.2	7.31µM*	-3.7%	-5.2	3.66µM*	-1.7%
O=C1N/C(=N\N=C\c2cccs2)SC1Cc1cccc(Cl)c1 (stereo unspecified)	15.3	u	-14.6%	-22.0	u	u
c1ccc2c(c1)CCc1ccccc1C2=C1CCNCC1	-66.0*	-18.4%	-40.5%	7.3	-25.2%	-22.6%
O=C(Nc1nc2c(F)cc(F)cc2s1)c1ccccn1	-0.7	6.51µM*	-32.0%	u	u	u
SMILES	IL-1B inflam inh	HT1080 IDH1KD tx	HepG2 tox	Giardia killer	HT1080-NT tox	TGFb SMAD3 inh
CCCc1cc2c(c(NC(C)=O)n1)c(=O)oc1ccccc12	10.4	-6.1%	-11.6%	9.0	-5.7%	-6.5%
Cc1ccc(S(=O)(=O)Nc2ccc3c(c2)C(=O)c2ccccc2-3)cc1	28.7	u	-27.4%	x	u	u
COc1ccc(C(C(=O)NC2CCCCC2)N(C(=O)c2ccccn2)c2cccnc2)cc1 (stereo unspecified)	0.0	4.9%	4.7%	-5.2	16.8%	5.5%
CN1CCc2c(sc(NC(=O)c3ccc(S(=O)(=O)N4CCCC4)cc3)c2C(N)=O)C1	0.0	24.5%	-3.5%	-2.9	18.5%	-12.8%
OC1(c2cccc(C(F)(F)F)c2)CCN(c2ncnc3c2[nH]c2ccccc23)CC1	-23.8	u	-52.8%	13.5	23.1µM*	u
C[C@H](CO)N1C[C@H](C)[C@@H](CN(C)CC2CCCCC2)Oc2c(NC(=O)Cc3ccccc3)cccc2C1=O	-70.0*	-18.9%	15.8µM*	4.8	-11.6%	15.8µM*
COc1ccccc1-c1nnc2sc(-c3cc4ccccc4o3)nn12	101.2	1.46µM*	-3.2%	7.5	u	14.6%
COc1ccc(CCNC(=O)c2ccc(CNS(=O)(=O)c3ccccc3)cc2)cc1OC	-10.8	-2.6%	-35.7%	-16.8	-12.3%	-1.2%
CCOC(=O)N1CC(C)N(C(=S)Nc2ccccc2)CC1C (stereo unspecified)	25.6	0.0%	8.2%	-9.2	0.2%	7.2%
N=C1c2ccccc2CN1NC(=O)c1cccc(S(=O)(=O)N2CCCCC2)c1	25.0	13.3%	-0.6%	-8.4	10.9%	1.0%
O=[N+]([O-])c1cccc(-c2noc(-c3cccs3)n2)c1	20.6	4.6%	-20.0%	u	6.2%	-15.1%
O=C(NCc1cccc(Cl)c1)c1c2c(nc3ccccc13)C(=O)N(C1CCCCC1)C2	x	x	-3.7%	x	x	20.0%
CCCCCc1cc(=O)oc2c(C(CCN3CCCCC3)c3cc(OC)c(OC)c(OC)c3)c(OC)cc(OC)c12 (stereo unspecified)	-3.4	u	12.6µM*	-6.1	20.6µM*	15.8µM*
COc1ccccc1-c1nnc2sc(COc3ccc(F)cc3)nn12	-66.8*	-16.9%	3.5%	0.5	-11.9%	3.1%
CN1CCC(=NNC(=O)COc2ccc(Cl)cc2)CC1	26.2	-19.0%	-12.8%	1.8	-22.5%	-0.9%
c1ccc2c(c1)CCN(c1nc(CN3CCOCC3)nc3sc4c(c13)CCCC4)C2	-51.3*	-21.8%	-20.2%	-3.0	-14.6%	u

Compound activity (PubChem BioAssay)
